# Screening data (PubChem BioAssay)
# Hits are enriched below; roughly 4.7% of the tested compounds scored in any of these assays.
# FBA Mtb inh = inhibits M. tuberculosis FBA enzyme; P9WQA3; purified M. tuberculosis FBA, fluorescence read-out; inhibition, % at 1 µM; 2.3% of 360,000 active; AID 588726; in the data active means inhibition above about 27%;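 further: 0% = vehicle and 100% = reference inhibitor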
# Target sequence (P9WQA3 whole entry, looked up): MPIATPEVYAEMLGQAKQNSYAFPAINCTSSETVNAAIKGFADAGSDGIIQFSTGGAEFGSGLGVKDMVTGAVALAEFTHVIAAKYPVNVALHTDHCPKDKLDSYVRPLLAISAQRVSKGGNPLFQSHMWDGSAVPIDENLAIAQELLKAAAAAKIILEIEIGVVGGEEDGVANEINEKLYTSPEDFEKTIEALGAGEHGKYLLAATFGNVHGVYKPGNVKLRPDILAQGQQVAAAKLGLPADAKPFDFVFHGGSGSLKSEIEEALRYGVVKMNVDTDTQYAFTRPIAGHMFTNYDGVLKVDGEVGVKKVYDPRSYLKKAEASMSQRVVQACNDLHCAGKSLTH
# GDH-TPI counter-1 = counter-screen for M. tuberculosis FBA inhibitors: GDH-TPI coupled enzymes. GDH-TPI coupled enzyme counterscreen, NADH absorbance. inhibition, % at 4.8 µM. 1.2% of 360,000 active;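 further: 0% = DMSO wells and 100% = wells lacking the enzyme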
# SARS 3CLpro inh = SARS-CoV 3CLpro protease inhibition. 0.14% of 290,000 active. inhibition, % at 6 µM. P0C6X7. recombinant SARS-CoV 3CLpro, quenched FRET peptide cleavage; in the data active means inhibition above about 12%
# VHR inh abs = DUSP3 (human) phosphatase inhibition; P51452; recombinant VHR phosphatase, pNPP absorbance; inhibition, % at 13.3 µM; 0.52% of 290,000 active; in the data active means inhibition above about 50%
# Target sequence (P51452 whole entry, looked up): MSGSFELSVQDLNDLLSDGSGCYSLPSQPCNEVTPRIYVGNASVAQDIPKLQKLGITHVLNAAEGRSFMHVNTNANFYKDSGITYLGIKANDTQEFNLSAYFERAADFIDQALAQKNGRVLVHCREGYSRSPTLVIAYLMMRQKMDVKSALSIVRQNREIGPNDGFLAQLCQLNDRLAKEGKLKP
# CCHFV vOTU inh = CCHFV vOTU protease inhibition; AID 651958; 0.55% of 370,000 active; Pep-AMC fluorescence; inhibition, % at 11.5 µM; further: 0% = vehicle wells with enzyme and 100% = no enzyme wells
# RecA splice inh = blocks M. tuberculosis RecA intein splicing; AID 2221; 0.75% of 290,000 active; cell-free RecA intein splicing, fluorescence; P9WHJ3; inhibition, % (concentration not given with the values); in the data active means inhibition above about 30%;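 further: 0% = vehicle wells and 100% = reference inhibitor control wells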
# Mtb FBA inh conf = Mtb FBA inhibition, confirmed; purified M. tuberculosis FBA, fluorescence read-out; 78% of 5,600 active; shares compounds with FBA Mtb inh; AID 651616; inhibition, % at 1 µM; in the data active means inhibition above about 27%;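 further: 0% = vehicle wells and 100% = reference inhibitor wells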
# GDH-TPI counter-2 = counter-screen for M. tuberculosis FBA inhibitors: GDH-TPI coupled enzyme inhibition; GDH-TPI coupled enzyme counterscreen, fluorescence; shares compounds with FBA Mtb inh; 81% of 5,600 active; inhibition, % at 1 µM; in the data active means inhibition above about 10%
# Numbers without * were called inactive; nt = not tested or not shown; + = active, no number. Unless noted, no stated cut-off is given here; in the data, active means inhibition above about 30%; inactive means the rest.
SMILES,FBA Mtb inh,GDH-TPI counter-1,SARS 3CLpro inh,VHR inh abs,CCHFV vOTU inh,RecA splice inh,Mtb FBA inh conf,GDH-TPI counter-2
CC(=O)Nc1sc(N/N=C/c2ccc(N(C)C)cc2)nc1-c1ccc(C)cc1,39*,40*,5,-4,-73,-2,132*,102*
CC(=O)Oc1ccc(C23c4ccccc4C2(OC(C)=O)c2cc(OC(C)=O)ccc23)cc1 (stereo unspecified),71*,6,nt,nt,-18,nt,98*,85*
CCOC(=O)Cc1cc(-c2ccc(OC)cc2)nc2ccc3ccccc3c12,35*,3,1,-13,-21,0,110*,89*
Cc1cc(CN(Nc2ccccc2)c2ccccc2)cc(C)n1,-1,-1,nt,nt,10,nt,nt,nt
Cc1cc(C)c2c(N)c(C(=O)NN3CC(=O)N(c4ccccc4)CC3=O)sc2n1,57*,2,6,-7,-79,-22,188*,129*
COc1cccc(/C=N/n2c(N)c(S(=O)(=O)c3cccs3)c3nc4ccccc4nc32)c1OC,1,10,6,-1,2,-2,nt,nt
CNC(=S)N(Cc1cc2cc(OC)c(OC)cc2[nH]c1=O)C1CCCC1,10,9,4,16,-16,1,nt,nt
CCOC(=O)c1[nH]c2cc3c(cc2c1NC(=O)CN1CCCC1)OCO3,73*,16,3,10,-39,3,76*,49*
CCCCC(CC)CNC(=O)c1ncn[nH]1 (stereo unspecified),1,0,4,28,-10,-1,nt,nt
COc1ccc(CCn2c(=N)c(C(=O)NCCN3CCOCC3)cc3c(=O)n4cccc(C)c4nc32)cc1OC,2,8,2,10,1,2,nt,nt
Cc1ccc(-c2cc(C(=O)NCc3ccccn3)c3ccccc3n2)cc1C,46*,11,1,16,-25,-2,136*,94*
Cn1c2ccc(F)cc2c2ncn(Cc3ccco3)c(=O)c21,32*,10,1,-14,-25,4,98*,91*
c1ccn2cc(-c3ccc4c(c3)OCCO4)nc2c1,80*,7,-2,2,-43,-1,91*,90*
COC(=O)c1cccc(OC[C@@H](O)CN2CCC(C(O)(c3ccccc3)c3ccccc3)CC2)c1,nt,nt,nt,nt,13,nt,nt,nt
CNC(=O)Oc1ccc(-c2cn3cc(C)ccc3n2)cc1,47*,13,-1,2,-19,1,38*,34*
CCCOc1ccc(C(=O)NNC(=S)NC(=O)c2cc(-c3ccc(Cl)cc3)nc3ccccc23)cc1,-5,15,4,26,5,0,nt,nt
Cc1cc(C)n2nc(SCC(=O)NC3(C#N)CCCCC3)nc2n1,4,3,nt,nt,-14,nt,nt,nt
COc1ccc(Cn2c(N)c(S(=O)(=O)c3cccs3)c3nc4ccccc4nc32)cc1,49*,13,0,13,-8,-4,115*,79*
O=C(CCCSc1nc(-c2ccco2)cc(C(F)(F)F)n1)NCc1cccs1,-4,10,2,-3,8,nt,nt,nt
COC(=O)[C@]12CCCCC=C1N(Cc1cccc3ccccc13)C(=O)[C@H](CC(=O)NCCCN1CCCC1=O)C2,nt,nt,nt,nt,-56,nt,nt,nt
COc1ccc(CNC(=O)c2cc(S(=O)(=O)N3CCCCC3)ccc2N2CCOCC2)cc1OC,6,10,nt,nt,5,nt,nt,nt
Clc1ccc2nc(-c3ccccc3)cn2c1,5,5,-3,11,-4,1,nt,nt
Fc1ccc(/C=N/NC(=S)Nc2ccc(Cl)cc2)cc1F,-1,13,6,-11,10,3,nt,nt
CCCOc1ccc(-c2nc(C#N)c(NCCCn3ccnc3)o2)cc1,105*,15,-1,21,-27,5,105*,81*
CN(Cc1ccccc1)C(=O)c1[nH]cnc1C(=O)Nc1cccc(Cl)c1,-1,-1,nt,nt,2,nt,nt,nt
SMILES,FBA Mtb inh,GDH-TPI counter-1,SARS 3CLpro inh,VHR inh abs,CCHFV vOTU inh,RecA splice inh,Mtb FBA inh conf,GDH-TPI counter-2
CN1CCN(c2ccc3sc(-n4ccc5ccccc54)nc3c2)CC1,-1,-5,nt,nt,-4,nt,nt,nt
CCOc1cc(/C=N/NC(=O)c2c(-c3ccccc3)noc2C)ccc1O,-6,29,-1,-15,6,-3,nt,nt
CCOCCn1c(N2CCCC2)nc2c1c(=O)n(C)c(=O)n2C,3,7,0,11,15,1,nt,nt
CNC(=O)c1cc2cc(OC)ccc2oc1=N,54*,6,-6,14,-58,-59,28*,16*
CCCn1c(/C=C/c2cc[n+](C)cc2)nc2ccccc21,4,7,-4,5,-45,-14,nt,nt
O=C(N[C@H](Cc1ccccc1)C(=O)N1CCCN(Cc2ccccc2F)CC1)[C@H]1O[C@@H](n2ccc(=O)[nH]c2=O)[C@H](O)[C@@H]1O,nt,nt,nt,nt,5,nt,nt,nt
COc1ccc(-c2ccc(-c3noc(C(C)C)n3)c(OC)n2)cc1,108*,25,4,-2,-38,8,135*,107*
Oc1ccc(C=Nc2ccc(N3CCOCC3)cc2)c(O)c1,-3,20,-2,10,5,-7,nt,nt
COc1ccc(NC(=O)CCc2nnc3ccc(NCc4ccco4)nn23)cc1OC,89*,1,-6,18,-1,2,142*,118*
CCCNC(=O)C1(C)CCCN(Cc2cccs2)C1 (stereo unspecified),4,8,nt,nt,4,nt,nt,nt
COc1ccc(C(=O)N/N=C/c2ccc(N3CCOCC3)s2)cc1OC,-3,14,nt,nt,1,nt,nt,nt
Cc1cccc(NC(=S)NC(NC(=O)c2ccco2)C(Cl)(Cl)Cl)c1 (stereo unspecified),74*,17,1,37,1,5,89*,95*
COC(=O)CSc1nc(C)c(C(C)=O)cc1C#N,0,10,-2,19,-2,-1,nt,nt
Cc1cc(OC(C)C(=O)NCC2CCC(C(=O)O)CC2)c2c(C)cc(=O)oc2c1 (stereo unspecified),86*,9,-1,21,-36,nt,195*,190*
COc1cccc(NC(=O)CSc2nnnn2C2CCCCC2)c1,4,5,3,25,4,1,nt,nt
CCOC(=O)C1=CCN(S(=O)(=O)c2cccc(Cl)c2)C1c1ccc(Cl)cc1 (stereo unspecified),nt,nt,nt,nt,6,nt,nt,nt
CCOc1c2ccc(C(=O)NCc3cc(C(F)(F)F)cc(C(F)(F)F)c3)cc2nn1CCOC,43*,5,3,15,-15,0,105*,64*
CCC1(c2ccc(F)cc2)NC(=O)N(CC(=O)Nc2cccnc2Cl)C1=O (stereo unspecified),-1,6,nt,nt,19,-3,nt,nt
Clc1ncc(CN2CCN(Cc3ccccc3)CC2)s1,1,-10,-2,11,-1,-1,nt,nt
